Results taken from the supplement of paper PMC10849652.
The full data set covers some 8,800 targets. This sample favours those with a hit. About 0.5% of all pairs of compound and target were hits.

Sequence of UniProt Q96I59 (Q96I59 whole entry, looked up): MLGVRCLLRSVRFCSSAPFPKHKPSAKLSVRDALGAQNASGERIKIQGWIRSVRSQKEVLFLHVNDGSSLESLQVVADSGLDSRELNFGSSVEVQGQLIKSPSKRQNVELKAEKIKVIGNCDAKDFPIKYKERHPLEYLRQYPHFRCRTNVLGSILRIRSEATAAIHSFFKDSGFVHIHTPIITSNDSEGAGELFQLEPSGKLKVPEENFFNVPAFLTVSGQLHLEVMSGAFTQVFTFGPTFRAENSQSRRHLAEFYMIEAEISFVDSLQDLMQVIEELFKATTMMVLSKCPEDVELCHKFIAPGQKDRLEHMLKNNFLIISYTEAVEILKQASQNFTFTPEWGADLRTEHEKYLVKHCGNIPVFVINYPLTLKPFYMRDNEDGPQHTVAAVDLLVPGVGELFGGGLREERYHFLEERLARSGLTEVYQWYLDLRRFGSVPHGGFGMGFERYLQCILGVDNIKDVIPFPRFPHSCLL
Sequence of UniProt Q6IBW4 (Q6IBW4 whole entry, looked up): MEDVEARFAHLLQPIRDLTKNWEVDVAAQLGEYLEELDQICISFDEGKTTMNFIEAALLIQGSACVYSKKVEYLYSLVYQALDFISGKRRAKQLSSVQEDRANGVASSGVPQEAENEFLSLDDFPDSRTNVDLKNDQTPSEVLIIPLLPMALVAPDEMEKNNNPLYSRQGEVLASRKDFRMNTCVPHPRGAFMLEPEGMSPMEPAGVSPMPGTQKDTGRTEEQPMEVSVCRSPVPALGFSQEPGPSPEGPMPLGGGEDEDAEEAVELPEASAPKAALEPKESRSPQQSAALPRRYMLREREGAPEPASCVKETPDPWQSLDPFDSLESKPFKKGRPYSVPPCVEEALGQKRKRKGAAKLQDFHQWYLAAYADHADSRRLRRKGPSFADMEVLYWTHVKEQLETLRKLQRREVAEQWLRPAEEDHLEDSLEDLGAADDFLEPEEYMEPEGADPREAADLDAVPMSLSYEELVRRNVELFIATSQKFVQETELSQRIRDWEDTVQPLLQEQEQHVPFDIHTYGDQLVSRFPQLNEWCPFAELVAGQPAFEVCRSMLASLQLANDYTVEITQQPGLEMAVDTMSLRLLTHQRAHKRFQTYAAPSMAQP
Sequence of UniProt Q9BSD7 (Q9BSD7 whole entry, looked up): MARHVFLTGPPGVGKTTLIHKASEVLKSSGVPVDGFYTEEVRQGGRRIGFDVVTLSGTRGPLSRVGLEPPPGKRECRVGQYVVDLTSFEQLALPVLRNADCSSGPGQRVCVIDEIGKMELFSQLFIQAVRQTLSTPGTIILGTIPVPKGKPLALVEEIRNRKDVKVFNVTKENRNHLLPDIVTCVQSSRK
Sequence of UniProt O15294 (O15294 whole entry, looked up): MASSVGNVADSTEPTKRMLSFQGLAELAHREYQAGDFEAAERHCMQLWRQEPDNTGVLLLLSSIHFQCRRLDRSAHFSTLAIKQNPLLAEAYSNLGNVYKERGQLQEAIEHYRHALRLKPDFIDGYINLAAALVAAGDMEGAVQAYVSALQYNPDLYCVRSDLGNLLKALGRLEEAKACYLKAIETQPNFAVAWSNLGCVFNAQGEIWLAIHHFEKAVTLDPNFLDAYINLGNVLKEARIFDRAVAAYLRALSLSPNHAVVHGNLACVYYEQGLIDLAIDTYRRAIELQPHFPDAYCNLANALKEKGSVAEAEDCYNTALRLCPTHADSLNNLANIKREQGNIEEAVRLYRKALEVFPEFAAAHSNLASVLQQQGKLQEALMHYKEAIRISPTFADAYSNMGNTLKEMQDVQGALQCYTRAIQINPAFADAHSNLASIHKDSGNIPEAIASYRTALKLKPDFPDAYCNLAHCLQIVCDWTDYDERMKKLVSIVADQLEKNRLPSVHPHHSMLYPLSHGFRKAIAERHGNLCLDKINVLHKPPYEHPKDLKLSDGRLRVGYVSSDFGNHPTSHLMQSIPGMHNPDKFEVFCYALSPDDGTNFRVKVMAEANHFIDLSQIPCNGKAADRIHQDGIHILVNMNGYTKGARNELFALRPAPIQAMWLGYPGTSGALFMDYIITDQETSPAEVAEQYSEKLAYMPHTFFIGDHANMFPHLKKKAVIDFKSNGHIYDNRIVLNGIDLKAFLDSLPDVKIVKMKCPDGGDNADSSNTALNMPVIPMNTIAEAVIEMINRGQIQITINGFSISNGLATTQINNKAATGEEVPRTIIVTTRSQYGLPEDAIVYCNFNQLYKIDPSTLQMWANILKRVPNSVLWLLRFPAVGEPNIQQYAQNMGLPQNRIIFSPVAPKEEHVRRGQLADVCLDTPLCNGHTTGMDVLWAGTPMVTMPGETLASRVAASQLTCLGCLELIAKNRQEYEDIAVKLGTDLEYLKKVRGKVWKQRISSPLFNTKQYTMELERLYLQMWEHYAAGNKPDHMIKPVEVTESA
Sequence of UniProt Q99836 (Q99836 whole entry, looked up): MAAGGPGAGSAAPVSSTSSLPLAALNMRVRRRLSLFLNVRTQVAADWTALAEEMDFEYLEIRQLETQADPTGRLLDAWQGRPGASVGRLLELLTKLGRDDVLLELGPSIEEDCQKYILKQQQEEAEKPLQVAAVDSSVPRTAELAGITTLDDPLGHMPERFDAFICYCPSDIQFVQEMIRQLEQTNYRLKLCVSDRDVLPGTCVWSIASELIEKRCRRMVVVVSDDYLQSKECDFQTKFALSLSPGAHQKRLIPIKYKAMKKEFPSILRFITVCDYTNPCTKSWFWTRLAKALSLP
Sequence of UniProt Q9Y530 (Q9Y530 whole entry, looked up): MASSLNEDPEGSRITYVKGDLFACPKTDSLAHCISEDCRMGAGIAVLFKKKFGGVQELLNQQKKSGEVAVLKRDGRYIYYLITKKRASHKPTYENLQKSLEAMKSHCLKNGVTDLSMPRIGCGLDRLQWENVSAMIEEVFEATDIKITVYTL
Sequence of UniProt Q9Y6R0 (Q9Y6R0 whole entry, looked up): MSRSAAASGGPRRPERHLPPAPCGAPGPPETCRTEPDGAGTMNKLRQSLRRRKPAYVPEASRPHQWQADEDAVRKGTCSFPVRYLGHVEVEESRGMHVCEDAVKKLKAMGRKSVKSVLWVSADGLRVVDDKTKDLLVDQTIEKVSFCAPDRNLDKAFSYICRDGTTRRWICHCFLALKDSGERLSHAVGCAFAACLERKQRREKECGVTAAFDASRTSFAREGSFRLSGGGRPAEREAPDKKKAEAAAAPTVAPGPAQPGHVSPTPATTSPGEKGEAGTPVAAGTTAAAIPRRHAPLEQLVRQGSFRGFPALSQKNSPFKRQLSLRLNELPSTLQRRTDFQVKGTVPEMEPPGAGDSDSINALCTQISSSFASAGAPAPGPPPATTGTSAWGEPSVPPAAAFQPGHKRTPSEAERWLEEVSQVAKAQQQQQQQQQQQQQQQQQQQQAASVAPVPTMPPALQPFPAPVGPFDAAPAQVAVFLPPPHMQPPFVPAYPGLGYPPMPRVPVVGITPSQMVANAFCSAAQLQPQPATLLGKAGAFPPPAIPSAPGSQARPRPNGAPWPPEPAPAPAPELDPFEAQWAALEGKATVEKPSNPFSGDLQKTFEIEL
Sequence of UniProt O96013 (O96013 whole entry, looked up): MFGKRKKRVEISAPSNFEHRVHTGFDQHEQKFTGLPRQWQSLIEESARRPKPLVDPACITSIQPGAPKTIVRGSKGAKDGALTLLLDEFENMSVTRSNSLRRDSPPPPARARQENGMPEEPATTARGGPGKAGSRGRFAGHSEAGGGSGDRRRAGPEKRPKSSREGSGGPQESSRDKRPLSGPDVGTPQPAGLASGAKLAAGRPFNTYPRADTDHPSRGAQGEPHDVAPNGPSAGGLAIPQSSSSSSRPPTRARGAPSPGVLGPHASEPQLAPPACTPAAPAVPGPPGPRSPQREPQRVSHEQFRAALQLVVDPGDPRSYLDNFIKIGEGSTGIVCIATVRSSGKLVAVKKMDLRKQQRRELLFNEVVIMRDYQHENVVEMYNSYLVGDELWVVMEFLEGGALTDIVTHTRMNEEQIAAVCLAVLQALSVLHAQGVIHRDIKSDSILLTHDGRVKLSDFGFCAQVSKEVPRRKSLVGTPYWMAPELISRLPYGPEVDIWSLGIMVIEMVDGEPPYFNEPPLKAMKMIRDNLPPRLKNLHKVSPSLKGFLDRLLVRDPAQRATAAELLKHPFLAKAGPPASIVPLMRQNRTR
Sequence of UniProt O60313 (O60313 whole entry, looked up): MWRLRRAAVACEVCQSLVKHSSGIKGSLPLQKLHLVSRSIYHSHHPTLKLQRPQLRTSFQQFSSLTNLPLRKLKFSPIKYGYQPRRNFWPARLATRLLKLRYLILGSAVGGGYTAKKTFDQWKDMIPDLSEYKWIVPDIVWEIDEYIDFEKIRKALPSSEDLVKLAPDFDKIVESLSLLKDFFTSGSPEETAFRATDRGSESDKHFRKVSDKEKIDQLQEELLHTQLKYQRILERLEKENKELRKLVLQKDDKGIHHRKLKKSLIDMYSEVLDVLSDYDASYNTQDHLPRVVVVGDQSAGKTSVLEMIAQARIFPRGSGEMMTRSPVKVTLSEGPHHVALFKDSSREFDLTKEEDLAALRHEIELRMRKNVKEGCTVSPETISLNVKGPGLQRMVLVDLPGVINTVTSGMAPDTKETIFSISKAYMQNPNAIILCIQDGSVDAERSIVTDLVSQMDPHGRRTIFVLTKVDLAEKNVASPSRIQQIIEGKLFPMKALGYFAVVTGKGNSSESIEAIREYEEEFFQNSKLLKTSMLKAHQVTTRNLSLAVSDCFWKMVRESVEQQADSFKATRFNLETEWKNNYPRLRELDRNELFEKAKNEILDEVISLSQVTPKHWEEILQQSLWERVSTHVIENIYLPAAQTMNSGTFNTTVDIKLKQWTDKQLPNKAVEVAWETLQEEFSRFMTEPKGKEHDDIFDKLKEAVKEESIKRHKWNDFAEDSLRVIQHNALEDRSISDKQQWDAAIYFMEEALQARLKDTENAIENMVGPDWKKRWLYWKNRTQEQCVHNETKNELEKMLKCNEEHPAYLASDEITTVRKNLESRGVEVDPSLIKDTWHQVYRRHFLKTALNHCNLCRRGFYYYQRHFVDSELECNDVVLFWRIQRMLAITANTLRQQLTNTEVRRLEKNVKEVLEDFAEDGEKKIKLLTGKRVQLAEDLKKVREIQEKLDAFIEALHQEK

These targets were tested with CNC(=O)c1ccc(Nc2ncc(C(F)(F)F)c(NCc3nccnc3N(C)S(C)(=O)=O)n2)cc1 [defactinib] (assay: log2 fold change, soluble protein after heating vs DMSO (PISA); higher = thermal stabilisation; K562 lysate, 10 uM; active = over 0.2 and 3.5 SD of the protein, either way, in both replicates (recomputed)).
Method in brief: (§1)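 Values give the log-two fold change in thermal stability against solvent controls, from duplicates. Crude K562 extract at 1 mg/mL protein, made by dounce homogenisation in PBS pH 7.4 with 1 mM MgCl2, was treated with 10 μM compound for 30 min. After 3 min heating across 48°C-58°C, aliquots were pooled, adjusted to 0.5% NP-40 at 4°C and centrifuged at 21,000xg for 90 min. The supernatant was measured by TMTpro 16plex LC-MS/MS with channel sums equalised.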
NAT1 (UniProt P18440) was tested, and the log2 fold change was 0.05 (inactive). With MYCBP (UniProt Q99417) the log2 fold change was 0.022 (inactive). In the case of PAK4 (UniProt O96013), the log2 fold change is reported as 0.441 (inactive). NUMBL (UniProt Q9Y6R0) was tested, and the log2 fold change was -0.218 (inactive). MYD88 isoform 6 (UniProt Q99836) was tested, and the log2 fold change was 0.013 (inactive). With NNMT (UniProt P40261) the log2 fold change was -0.049 (inactive). NR3C1 isoform 3 (UniProt P04150) was tested, and the log2 fold change was 0.021 (inactive). NOSTRIN (UniProt Q8IVI9) was tested, and the log2 fold change was 0.07 (inactive). With MYO1C (UniProt O00159) the log2 fold change was 0.052 (inactive). In the case of NTPCR (UniProt Q9BSD7), the log2 fold change is reported as 0.009 (inactive). OGFR (UniProt Q9NZT2) was tested, and the log2 fold change was -0.015 (inactive). OARD1 (UniProt Q9Y530) was tested, and the log2 fold change was 0.037 (inactive). In the case of NEDD8 (UniProt Q15843), the log2 fold change is reported as 0.019 (inactive). For PAK1 (UniProt Q13153), the log2 fold change was -0.006 (inactive). In the case of NF1 (UniProt P21359), the log2 fold change is reported as 0.012 (inactive). With OGT (UniProt O15294) the log2 fold change was 0.018 (inactive). In the case of NPLOC4 isoform 2 (UniProt Q8TAT6), the log2 fold change is reported as -0.007 (inactive). In the case of MYCBP2 (UniProt O75592), the log2 fold change is reported as 0.019 (inactive). With NUP188 (UniProt Q5SRE5) the log2 fold change was 0.038 (inactive). In the case of NUF2 (UniProt Q9BZD4), the log2 fold change is reported as 0.021 (inactive). With NCAPH2 (UniProt Q6IBW4) the log2 fold change was 0.005 (inactive). For NARS2 (UniProt Q96I59), the log2 fold change was 0.014 (inactive). NCOR2 (UniProt C9J0Q5) was tested, and the log2 fold change was 0.045 (inactive). In the case of MTCH2 (UniProt Q9Y6C9), the log2 fold change is reported as -0.003 (inactive). NTMT1 (UniProt Q9BV86) was tested, and the log2 fold change was 0.065 (inactive). In the case of OGFOD2 (UniProt Q6N063), the log2 fold change is reported as 0.015 (inactive). For OCRL (UniProt Q01968), the log2 fold change was 0.123 (inactive). NOA1 (UniProt Q8NC60) was tested, and the log2 fold change was -0.076 (inactive). In the case of OPA1 isoform 2 (UniProt O60313), the log2 fold change is reported as -0.013 (inactive). For NACC1 (UniProt Q96RE7), the log2 fold change was -0.01 (inactive). With NFIC (UniProt P08651) the log2 fold change was -0.153 (inactive). For PBK (UniProt Q96KB5), the log2 fold change was -0.004 (inactive). For NUMB (UniProt P49757), the log2 fold change was -0.02 (inactive). In the case of NEK7 (UniProt Q8TDX7), the log2 fold change is reported as 0.007 (inactive). MT-CYB (UniProt P00156) was tested, and the log2 fold change was 0.091 (inactive).

These targets were tested with CNc1nc(-c2ccc3c(N)n[nH]c3c2)cc(N2C[C@@H](C(=O)NC3CCCCC3)CC[C@H]2C)n1 in the same assay as above.
Method in brief: as §1
With NAT1 (UniProt P18440) the log2 fold change was -0.046 (inactive). In the case of MYCBP (UniProt Q99417), the log2 fold change is reported as -0.031 (inactive). For PAK4 (UniProt O96013), the log2 fold change was -0.021 (inactive). For NUMBL (UniProt Q9Y6R0), the log2 fold change was 0.023 (inactive). In the case of MYD88 isoform 6 (UniProt Q99836), the log2 fold change is reported as 0.001 (inactive). For NNMT (UniProt P40261), the log2 fold change was -0.086 (inactive). For NR3C1 isoform 3 (UniProt P04150), the log2 fold change was -0.093 (inactive). For NOSTRIN (UniProt Q8IVI9), the log2 fold change was 0.061 (inactive). For MYO1C (UniProt O00159), the log2 fold change was -0.045 (inactive). For NTPCR (UniProt Q9BSD7), the log2 fold change was 0.027 (inactive). For OGFR (UniProt Q9NZT2), the log2 fold change was -0.03 (inactive). In the case of OARD1 (UniProt Q9Y530), the log2 fold change is reported as -0.11 (inactive). NEDD8 (UniProt Q15843) was tested, and the log2 fold change was 0.037 (inactive). In the case of PAK1 (UniProt Q13153), the log2 fold change is reported as 0.044 (inactive). NF1 (UniProt P21359) was tested, and the log2 fold change was 0.009 (inactive). With OGT (UniProt O15294) the log2 fold change was 0.019 (inactive). In the case of NPLOC4 isoform 2 (UniProt Q8TAT6), the log2 fold change is reported as 0.043 (inactive). MYCBP2 (UniProt O75592) was tested, and the log2 fold change was 0.003 (inactive). For NUP188 (UniProt Q5SRE5), the log2 fold change was -0.016 (inactive). With NUF2 (UniProt Q9BZD4) the log2 fold change was -0.007 (inactive). For NCAPH2 (UniProt Q6IBW4), the log2 fold change was -0.084 (inactive). With NARS2 (UniProt Q96I59) the log2 fold change was -0.04 (inactive). With NCOR2 (UniProt C9J0Q5) the log2 fold change was -0.001 (inactive). For MTCH2 (UniProt Q9Y6C9), the log2 fold change was 0.047 (inactive). For NTMT1 (UniProt Q9BV86), the log2 fold change was 0.023 (inactive). OGFOD2 (UniProt Q6N063) was tested, and the log2 fold change was -0.125 (inactive). For OCRL (UniProt Q01968), the log2 fold change was -0.051 (inactive). In the case of NOA1 (UniProt Q8NC60), the log2 fold change is reported as 0.063 (inactive). With OPA1 isoform 2 (UniProt O60313) the log2 fold change was -0.042 (inactive). With NACC1 (UniProt Q96RE7) the log2 fold change was 0.016 (inactive). For NFIC (UniProt P08651), the log2 fold change was -0.048 (inactive). For PBK (UniProt Q96KB5), the log2 fold change was -0.015 (inactive). For NUMB (UniProt P49757), the log2 fold change was 0.026 (inactive). In the case of NEK7 (UniProt Q8TDX7), the log2 fold change is reported as -0.013 (inactive). For MT-CYB (UniProt P00156), the log2 fold change was 0.129 (inactive).

Each target was assayed with COC(=O)N[C@@H](C)CNc1nccc(-c2cn(C(C)C)nc2-c2cc(Cl)cc(NS(C)(=O)=O)c2F)n1 [encorafenib] in the same assay as above.
Method in brief: as §1
With NAT1 (UniProt P18440) the log2 fold change was -0.02 (inactive). With MYCBP (UniProt Q99417) the log2 fold change was 0.005 (inactive). In the case of PAK4 (UniProt O96013), the log2 fold change is reported as -0.173 (inactive). In the case of NUMBL (UniProt Q9Y6R0), the log2 fold change is reported as 0.189 (inactive). In the case of MYD88 isoform 6 (UniProt Q99836), the log2 fold change is reported as 0.003 (inactive). For NNMT (UniProt P40261), the log2 fold change was 0.043 (inactive). NR3C1 isoform 3 (UniProt P04150) was tested, and the log2 fold change was 0.05 (inactive). NOSTRIN (UniProt Q8IVI9) was tested, and the log2 fold change was -0.112 (inactive). In the case of MYO1C (UniProt O00159), the log2 fold change is reported as 0.076 (inactive). With NTPCR (UniProt Q9BSD7) the log2 fold change was 0.005 (inactive). In the case of OGFR (UniProt Q9NZT2), the log2 fold change is reported as 0.02 (inactive). OARD1 (UniProt Q9Y530) was tested, and the log2 fold change was 0.011 (inactive). NEDD8 (UniProt Q15843) was tested, and the log2 fold change was 0.015 (inactive). With PAK1 (UniProt Q13153) the log2 fold change was -0.012 (inactive). NF1 (UniProt P21359) was tested, and the log2 fold change was 0.026 (inactive). For OGT (UniProt O15294), the log2 fold change was 0.043 (inactive). In the case of NPLOC4 isoform 2 (UniProt Q8TAT6), the log2 fold change is reported as 0.021 (inactive). With MYCBP2 (UniProt O75592) the log2 fold change was 0.055 (inactive). NUP188 (UniProt Q5SRE5) was tested, and the log2 fold change was -0.045 (inactive). NUF2 (UniProt Q9BZD4) was tested, and the log2 fold change was 0.027 (inactive). With NCAPH2 (UniProt Q6IBW4) the log2 fold change was 0.064 (inactive). NARS2 (UniProt Q96I59) was tested, and the log2 fold change was -0.01 (inactive). In the case of NCOR2 (UniProt C9J0Q5), the log2 fold change is reported as -0.002 (inactive). MTCH2 (UniProt Q9Y6C9) was tested, and the log2 fold change was -0.01 (inactive). For NTMT1 (UniProt Q9BV86), the log2 fold change was -0.006 (inactive). In the case of OGFOD2 (UniProt Q6N063), the log2 fold change is reported as -0.054 (inactive). With OCRL (UniProt Q01968) the log2 fold change was 0.045 (inactive). With NOA1 (UniProt Q8NC60) the log2 fold change was -0.049 (inactive). OPA1 isoform 2 (UniProt O60313) was tested, and the log2 fold change was -0.017 (inactive). With NACC1 (UniProt Q96RE7) the log2 fold change was 0.022 (inactive). For NFIC (UniProt P08651), the log2 fold change was 0.121 (inactive). PBK (UniProt Q96KB5) was tested, and the log2 fold change was -0.011 (inactive). For NUMB (UniProt P49757), the log2 fold change was 0.094 (inactive). For NEK7 (UniProt Q8TDX7), the log2 fold change was 0 (inactive). In the case of MT-CYB (UniProt P00156), the log2 fold change is reported as 0.036 (inactive).
